# Screens (PubChem BioAssay)
# Rows were chosen to be rich in hits. Some 11% of all compounds tested hit in one or more screens of this group.
# ALDH1A1 block – qHTS Assay for Inhibitors of Aldehyde Dehydrogenase 1 (ALDH1A1); Aldehyde dehydrogenase 1A1 (Homo sapiens), P00352; AID 1030, 2008; Purified ALDH1A1, NADH fluorescence, propionaldehyde substrate; hit rate 7.3% among 220,000; Potency, µM (doses to about 75.3 µM), hits mostly inhibitors
# Target sequence (P00352 whole entry, looked up): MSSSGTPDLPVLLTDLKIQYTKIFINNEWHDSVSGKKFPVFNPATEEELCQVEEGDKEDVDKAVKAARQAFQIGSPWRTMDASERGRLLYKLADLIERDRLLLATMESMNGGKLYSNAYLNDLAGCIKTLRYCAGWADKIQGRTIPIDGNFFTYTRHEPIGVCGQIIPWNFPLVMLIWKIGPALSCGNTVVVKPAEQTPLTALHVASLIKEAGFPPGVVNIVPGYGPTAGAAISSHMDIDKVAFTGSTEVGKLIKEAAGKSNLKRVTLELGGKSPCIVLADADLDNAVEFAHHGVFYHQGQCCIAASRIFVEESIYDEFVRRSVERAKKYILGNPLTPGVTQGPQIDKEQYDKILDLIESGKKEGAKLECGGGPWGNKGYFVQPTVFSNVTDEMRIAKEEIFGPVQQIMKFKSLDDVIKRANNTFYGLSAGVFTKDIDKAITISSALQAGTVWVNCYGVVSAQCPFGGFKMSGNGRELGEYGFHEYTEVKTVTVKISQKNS
# HPGD inh – qHTS Assay for Inhibitors of HPGD (15-Hydroxyprostaglandin Dehydrogenase) | Potency, µM, hits mostly inhibitors | 15-hydroxyprostaglandin dehydrogenase [NAD(+)] (Homo sapiens), P15428 | hit rate 4.3% among 150,000 | purified HPGD, NADH fluorescence kinetic, PGE2 substrate
#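 20 nM HPGD preincubated 15 min at room temperature with compound in 50 mM Tris-HCl pH 8, 0.01% Tween 20. Started with 1 mM NAD+ and 30 uM prostaglandin E2; NADH fluorescence (360/450 nm) read 5 times over 30-s intervals, last minus first.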
# PNC inhibitor – High Content Assay for Compounds that inhibit the Assembly of the Perinucleolar Compartment | PC3M PTB-GFP, PNC prevalence imaging, 16 h; hits give low values | activity change (PNC), negative = inhibition, % at 10 µM | hit rate 3.1% among 140,000 | AID 2417, 2010;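 active means readout at or below -70, meaning at least 70% loss of cells showing the perinucleolar compartment, a nuclear body marking cancer cells; inconclusive means readout between -30 and a set limit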
#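 PC3M cells stably expressing PTB-GFP, 750–1000 cells/well, treated 16 h at 37 °C with compound (23 nl of library stock), in duplicate. After paraformaldehyde fixation and Hoechst stain, imaged at 20x; PNC prevalence scored by image analysis.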
# HPGD inh conf – Confirmation qHTS Assay for Inhibitors of HPGD (15-Hydroxyprostaglandin Dehydrogenase); shares compounds with HPGD inh; recombinant HPGD, NADH fluorescence, PGE2 substrate; AID 2429, 2010; Potency, µM (highest dose often 57.1 µM), actives largely listed as inhibitors; hit rate 90% among 90; calls by dose curve
# A number is an active result; n = inactive; u = inconclusive; x = not tested or not shown; [ ] = dose if it differs, or a comment. Unless noted, the call rests on the fitted dose curve; in most records, active means well fitted inhibition curve with a large enough effect (not every such curve was filed as active); inconclusive means small, poorly fitted or top-dose-only effect, or another doubt; inactive means no such curve, though single readings can be large or run the other way.
SMILES,ALDH1A1 block,HPGD inh,PNC inhibitor,HPGD inh conf
CN(C)CCCOc1nc2c(c(=O)n(C)c(=O)n2C)n1C,n,n,n,x
C=CCN(c1ccc(C(=O)Nc2ccc(NC(C)=O)cc2)cc1)S(C)(=O)=O,n,x,x,x
CCCC(=O)Nc1nc2ccc(OC)cc2s1,n,n,u,x
CC1CCCC(C)N1C(=O)c1cc2ncc(CCCl)cn2n1 (stereo unspecified),u,1µM,-84,0.79µM
CCCCc1nc2c(c3c1C[C@H](C)OC3)CN(C(=O)c1cccnc1)CC2,n[13.5 µM],n,x,x
COc1ccc(C(=O)c2ccccc2O)c(O)c1,n,0.5µM,x,1µM
CCOc1ccc(Cl)cc1S(=O)(=O)n1cnc2ccccc21,n,n,u,x
O=S(=O)(Nc1cc(Sc2cccc3cccnc23)c(O)c2ccccc12)c1ccccc1,u,1.1µM,-103,0.63µM
COc1ccc(C(O)c2nc3ccccc3s2)cc1 (stereo unspecified),n,n,n,x
C=CCNC(=O)c1ccccc1NC(=O)c1ccc(Cl)c(S(=O)(=O)Nc2ccccc2)c1,u,u,n,x
O=C(c1ccc2c(c1)OCCO2)N1CCCCC1,n,0.13µM,n,0.22µM
COC(=O)CSc1nc2nc(C)c(Br)cc2[nH]1,n,n,n,u
CC(C)(C)n1nnnc1CN1C2CCC1CC(NC(=O)Nc1ccccc1)C2 (stereo unspecified),u,n,n,x
CCOC(=O)C1CCN(C(=O)CSCc2nc(-c3ccc(OCC)cc3)oc2C)CC1,u,n,n,x
O=C(c1ccc2c(c1)OCO2)N1CCc2ccccc2C1,u,0.45µM,n,0.71µM
COc1ccccc1-c1ccc2ncnc(NCc3cnc(C)cn3)c2c1,n,x,x,x
CCCCCCCNC(=O)c1ccc(N2CCC3(CC2)OCCO3)c([N+](=O)[O-])c1,25µM,n,-119,x
CSc1ncccc1C(=O)OCc1ccc(C#N)cc1,n,n,n,x
COc1ccc(CCNC(=O)CN2CCC(C(N)=O)CC2)cc1,n,n,u,x
CC(C)n1c(SCC(=O)Nc2ccccc2)nc2c1c(=O)n(C)c(=O)n2C,n,n,n,x
COc1ccc(CC(=O)NNc2ncnc3c2cnn3-c2ccc(C)cc2)cc1OC,n,n,u,x
O=C(O)c1cc(Cl)cc(Cl)c1,n,n,x,x
Cc1ccc(CN(c2ccc(C(=O)N3CCc4ccccc4C3)cc2)S(C)(=O)=O)cc1,n,u,u,11µM
Cc1ccc(S(=O)(=O)NCc2ccc(C(=O)N3CCc4ccccc4C3)cc2)cc1,u,1.4µM,n,2.2µM
CCCCNC(=O)C1CCN(C/C(C)=C/c2ccccc2)CC1,u,n,n,x
SMILES,ALDH1A1 block,HPGD inh,PNC inhibitor,HPGD inh conf
CC1=NOC(=O)/C1=C/c1ccc(-c2ccc(Cl)cc2)o1,4µM,1.1µM,n,1.1µM
O=C(c1ccc2c(c1)OCO2)N1CCCCC1,n,0.1µM,x,0.063µM
Nc1nnc(SCC(=O)NC2CCCCC2)s1,n,n,n,x
CCn1c(SCC(=O)Nc2sc3c(c2C(N)=O)CCC(C)C3)nnc1-c1ccco1 (stereo unspecified),22µM,u,n,x
O=C1CSC(c2ccccn2)N1c1ccc(F)cc1F (stereo unspecified),n,x,x,x
CCOC(=O)CC1ON(C)C(=O)N1c1ccc(Cl)cc1Cl (stereo unspecified),u,n,n,x
Cc1ccccc1CSc1nc2ccccc2c(=O)[nH]1,n,1.6µM,n,1µM
NS(=O)(=O)c1ccc(CCNC(=O)CSc2nc3ccccc3c(=O)n2CCN2CCOCC2)cc1,n,x,x,x
COc1ccccc1/C=C/C=N/n1c(-c2ccc(C)cc2)n[nH]c1=S,32µM,1.4µM,u,1.6µM
O=C(CSc1ncnc2c1oc1ccccc12)NCc1ccc(F)cc1,n,n,n,x
CCOC(=O)c1cnc2c(cnn2CC)c1NN=C(C)C,n,u,x,x
CCS(=O)(=O)N1CCCC(C(=O)NCCc2ccc(OC)c(OC)c2)C1 (stereo unspecified),n,n,n,x
CNc1nc(N(C)C)nc(N(C)C)n1,n,n,u,x
COc1ccc(C(=O)NC2CCCCCC2)cc1S(=O)(=O)N1CCCc2ccccc21,u,n,n,x
CCOC(=O)/C(C#N)=C1/C=CN(c2ccccc2)C=N1,u,n,n,x
CCCNS(=O)(=O)c1ccc(OCC(=O)NCc2ccc3c(c2)OCO3)cc1,n,n,n,x
O=C(O)CC(NC(=O)C(c1ccccc1)c1ccccc1)c1cccc([N+](=O)[O-])c1 (stereo unspecified),n,x,x,x
Cc1ccc(NC(=O)CSc2nnc(-c3ccncc3)n2N)cc1C,n,n,n,x
C/C(=N\NC(=O)CCCCCNC(=O)c1ccccc1)c1ccccc1O,n,n,n,x
O=C(CCc1ccc(Oc2cc([N+](=O)[O-])cc([N+](=O)[O-])c2)cc1)Nc1cccc(Cl)c1,u,n,n,n
CO[C@H]1COC(=O)[C@@H](Cc2ccccc2)NC(=O)[C@@H](C)COC(=O)CCC[C@@H]1C,n[13.5 µM],x,x,x
CCCCCC(CC(=O)O)C(=O)O (stereo unspecified),n,n,x,x
O=C(Nc1ccc(S(=O)(=O)N2CCOCC2)cc1)c1ccc2c(c1)S(=O)(=O)c1ccccc1C2=O,n,x,x,x
CC(=O)c1ccc(N2CCCCC2)c(F)c1,n,x,x,x
COc1cccc(NC(=O)COC(=O)CCCc2c[nH]c3ccccc23)c1,n,n,n,x
SMILES,ALDH1A1 block,HPGD inh,PNC inhibitor,HPGD inh conf
COc1ccc(OC)c(C(=O)c2ccc(C(=O)N3CCCCC3)cc2)c1,u,0.25µM,n,0.2µM
CCCOc1ccc(N2C(=O)CC(SC(=NC)Nc3ccc(F)cc3)C2=O)cc1 (stereo unspecified),n,n,n,x
Cc1ccsc1/C=C/C1=Cc2c(sc(NC(=O)CSc3n[nH]c(N)n3)c2C#N)C(C)(C)C1,u,u,n,x
CCN(CC)CCCNC(=O)C1CCN(C(=O)c2cc3sccc3n2Cc2ccc(F)cc2)CC1,u,n,n,x
COc1ccc(N/C=C/C(=O)C(C)(C)C)cc1,n,x,x,x
COc1cc(C2C3=C(CC(C)(C)CC3=O)Nc3c2c(=O)[nH]c(=O)n3Cc2ccccc2)ccc1O (stereo unspecified),n,u,n,x
CS(=O)(=O)Nc1ccc(C(=O)NCc2ccco2)cc1,n,n,n,x
CCOc1ccc(C(=O)Nc2ccc3c(c2)OCCO3)cc1OC,n,n,u,x
CC1=NOC(=O)/C1=C\c1ccc(-c2cc(Cl)ccc2Cl)o1,3.5µM,1.4µM,n,0.45µM
CCNC(=O)c1ccc(CSc2ccc(Cl)cc2)cc1,n,n,-109,u
O=C(CCc1ccc(Oc2cc([N+](=O)[O-])cc([N+](=O)[O-])c2)cc1)N1CCCCC1,4.5µM,0.045µM,n,0.22µM
O=C(C1CCC(Cn2c(=S)[nH]c3ccccc3c2=O)CC1)N1CCOCC1 (stereo unspecified),n,1.6µM,n,2.5µM
Cc1ccc(C)c(S(=O)(=O)Nc2cc(SCC(=O)O)c(O)c3ccccc23)c1,25µM,0.89µM,n,0.4µM
Cc1ccc(-c2n[nH]c(=S)n2/N=C/C=C\c2ccccc2[N+](=O)[O-])cc1,n,0.89µM,n,0.5µM
